Screening results from PubChem BioAssay.
ERK AVP block: qHTS Assay for Inhibitors of the ERK Signaling Pathway using a Homogeneous Screening Assay | HEK293-V1b, vasopressin-stimulated pERK AlphaScreen | Potency, µM (highest dose often 57.5 µM), for the others: top-dose activity, negative = inhibition, actives largely listed as inhibitors | hit rate 0.99% among 72,000; note: potency is the fitted concentration of half-maximal effect; % is set by controls: 0 for no effect and ±100 for the full control effect; nearly all actives have a fitted effect of over 55% in size
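V1b-HEK293 cells; cpd 30 min 37C; 25 nM vasopressin 5 min; lyse 10 min; AlphaScreen beads 5 hr RT. Normalized to DMSO basal and 25 nM vasopressin; AC50 by Hill fit.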
BRCT PPI green: qHTS Assay for Inhibitors of BRCT-Phosphoprotein Interaction (Green Fluorophore). Breast cancer type 1 susceptibility protein (Homo sapiens), P38398. BRCA1 BRCT-phosphopeptide binding, green fluorescence polarization. Potency, µM (titrated, usually from 76.9 µM), for inactives: at the top dose activity change, negative = inhibition, most hits filed as inhibitors. hit rate 0.05% among 75,000. AID 875, 2007;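 note: potency is the fitted concentration of half-maximal effect; plate controls were peptide without protein for full effect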
Target sequence (P38398 whole entry, looked up): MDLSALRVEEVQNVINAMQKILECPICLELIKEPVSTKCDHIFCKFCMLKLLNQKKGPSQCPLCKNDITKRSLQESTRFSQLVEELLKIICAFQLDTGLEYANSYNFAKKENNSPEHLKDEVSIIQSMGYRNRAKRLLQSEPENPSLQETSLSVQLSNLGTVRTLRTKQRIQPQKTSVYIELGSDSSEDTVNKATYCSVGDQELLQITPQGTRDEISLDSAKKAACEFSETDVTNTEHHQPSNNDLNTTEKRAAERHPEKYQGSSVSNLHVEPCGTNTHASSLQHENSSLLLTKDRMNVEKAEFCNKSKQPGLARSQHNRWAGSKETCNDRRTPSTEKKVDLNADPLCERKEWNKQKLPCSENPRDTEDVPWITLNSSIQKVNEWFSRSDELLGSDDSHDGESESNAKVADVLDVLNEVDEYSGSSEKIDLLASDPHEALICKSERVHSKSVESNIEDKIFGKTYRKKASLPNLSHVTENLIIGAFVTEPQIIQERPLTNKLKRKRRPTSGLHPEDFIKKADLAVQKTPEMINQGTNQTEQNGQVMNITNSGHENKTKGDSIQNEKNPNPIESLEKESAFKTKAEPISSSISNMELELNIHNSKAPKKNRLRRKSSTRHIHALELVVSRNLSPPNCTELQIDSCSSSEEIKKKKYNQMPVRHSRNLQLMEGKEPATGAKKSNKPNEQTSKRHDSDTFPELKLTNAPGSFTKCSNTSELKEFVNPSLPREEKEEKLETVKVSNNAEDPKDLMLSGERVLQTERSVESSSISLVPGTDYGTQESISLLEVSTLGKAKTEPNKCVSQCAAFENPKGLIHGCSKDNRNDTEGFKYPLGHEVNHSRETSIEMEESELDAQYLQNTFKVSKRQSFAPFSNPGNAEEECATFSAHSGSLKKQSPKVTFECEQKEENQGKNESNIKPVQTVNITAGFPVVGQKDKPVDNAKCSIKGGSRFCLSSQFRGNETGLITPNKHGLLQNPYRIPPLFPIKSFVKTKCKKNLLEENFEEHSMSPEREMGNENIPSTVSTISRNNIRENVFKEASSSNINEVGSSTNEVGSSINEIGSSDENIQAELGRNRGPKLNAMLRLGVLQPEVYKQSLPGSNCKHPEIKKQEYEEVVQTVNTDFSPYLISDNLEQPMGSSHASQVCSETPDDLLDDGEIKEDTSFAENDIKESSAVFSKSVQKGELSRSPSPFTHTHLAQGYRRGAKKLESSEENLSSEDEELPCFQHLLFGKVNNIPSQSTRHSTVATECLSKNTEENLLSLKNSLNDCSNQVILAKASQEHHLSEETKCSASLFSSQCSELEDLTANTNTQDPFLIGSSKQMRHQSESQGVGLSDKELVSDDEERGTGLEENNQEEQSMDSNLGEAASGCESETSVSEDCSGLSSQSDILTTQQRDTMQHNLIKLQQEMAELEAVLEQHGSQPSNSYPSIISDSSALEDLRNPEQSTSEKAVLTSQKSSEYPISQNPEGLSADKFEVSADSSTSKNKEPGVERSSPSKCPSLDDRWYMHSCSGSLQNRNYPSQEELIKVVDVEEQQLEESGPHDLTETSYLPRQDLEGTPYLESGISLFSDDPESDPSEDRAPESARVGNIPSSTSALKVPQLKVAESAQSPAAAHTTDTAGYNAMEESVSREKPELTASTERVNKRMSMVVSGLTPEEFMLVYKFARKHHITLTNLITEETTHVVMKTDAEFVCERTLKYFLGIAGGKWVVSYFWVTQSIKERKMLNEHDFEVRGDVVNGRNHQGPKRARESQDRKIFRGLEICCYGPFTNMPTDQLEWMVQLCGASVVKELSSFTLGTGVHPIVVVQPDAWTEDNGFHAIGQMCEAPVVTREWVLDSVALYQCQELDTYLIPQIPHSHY
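Fluorescence polarization: His-tagged BRCT (~35 kDa BRCA1 C-terminus, 250 nM) bound to 100 nM fluorescein-labeled phosphorylated 10-aa BACH1 peptide, pH 7.3 phosphate buffer with DTT and Tween 20. Compounds incubated 12 min at room temperature; inhibition read as lowered polarization.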
Pol III holo inh: qHTS Assay for Inhibitors of DNA Polymerase III Holoenzyme System | hit rate 0.25% among 71,000 | AID 603, 2007 | reconstituted DNA polymerase III holoenzyme replication, biochemical | Potency, µM (series often up to 57.1 µM), inactives show at the highest dose activity change, negative = inhibition; note: potency is the fitted concentration of half-maximal effect; % is set by controls: 0 for no effect and ±100 for the full control effect
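Reconstituted *E. coli* holoenzyme (0.35 nM Pol III, 1 nM beta, 154 nM SSB, 2 nM primase) was preincubated with compound for 15 min at RT. Synthesis on 1.4 nM ssM13Gori ran 35 min, then was stopped with PicoGreen/EDTA and read as dsDNA fluorescence.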
TsaE inh: qHTS Assay for Inhibitors of YjeE | purified YjeE enzyme, qHTS inhibition assay | Potency, µM | hit rate 0.05% among 71,000 | AID 605, 2007
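Fluorescence polarization of a BODIPY Texas Red–ADP probe (2 uM) bound to purified YjeE (10 uM) was read after 15 min room-temperature incubation with compounds. Loss of polarization marks inhibitors; ADP serves as titrated control.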
BRCT inh red: qHTS Assay for Inhibitors of BRCT-Phosphoprotein Interaction (Red Fluorophore) | Potency, µM (series often up to 76.9 µM), for inactives: at the top dose activity change, negative = inhibition, actives largely listed as inhibitors | BRCT-phosphopeptide binding, red fluorescence polarization | hit rate 0.03% among 75,000 | AID 892, 2007 | Breast cancer type 1 susceptibility protein (Homo sapiens), P38398; note: % is set by controls: 0 for no effect and ±100 for the full control effect
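Fluorescence polarization: 100 nM His-tagged BRCA1 BRCT with 100 nM TAMRA-labelled phospho-BACH1 decapeptide, phosphate buffer pH 7.3 with 150 mM NaCl, DTT, 0.01% Tween 20; 12 min RT. Binding inhibition seen as FP decrease.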
Active calls of the source: *; i = inactive; ? = inconclusive; . = no result shown; [ ] = remark or other dose. This is a sample that favours compounds with a hit; in the whole collection about 1.2% have one here. Calls come from the whole dose curve; as a rule, active = well fitted curve in the direction sought with a large enough effect; inconclusive = small, poorly fitted or top-dose-only effect, or another doubt; inactive = no such curve, though single readings can be large; an effect the other way counts as inactive or inconclusive.

SMILES	ERK AVP block	BRCT PPI green	Pol III holo inh	TsaE inh	BRCT inh red
CC(=O)N(C(C)=O)c1ccc2nc(C)[nH]c(=O)c2c1	-8%	-1%	6%	i	1%
Cc1cnc(NC(=O)c2ccc(-c3nc4ccccc4s3)o2)s1	20µM*	6%	2%	i	1%
CCOC(=O)C1CCN(S(=O)(=O)c2cccc(-c3cn4ccccc4n3)c2)CC1	?	5%	-6%	i	-2%
N#Cc1cccc(-c2nc(NCc3cccs3)c3ccccc3n2)c1	?	-2%	-2%	i	-2%
OCC1OC([S-])[C@H](O)C(O)C1O.[Au+] (stereo partly specified)	?	-2%[3.08 µM]	.	.	32µM*
CCOC(=O)c1c(OCC)[nH]c2c1cc(O)c1ccccc12	25µM*	-2%	-9%	i	-1%
O=C(COc1ccccc1)N1CCN(c2ncnc3c2cnn3-c2ccccc2)CC1	25µM*	-1%	-4%	i	-1%
Cc1cc(=O)n2[nH]c(C)c(-c3ccc(Cl)cc3)c2n1	-4%	-3%	20µM*	i	-1%
CCOC(=O)c1c(C)[nH]c2cc(Br)c(O)cc12	-13%	-1%	-2%	i	0%
Oc1cc(O)c2c(c1)O[C@H](c1ccc(O)c(O)c1)[C@@H](O)[C@@H]2c1c(O)cc(O)c2c1O[C@@H](c1ccc(O)c(O)c1)[C@H](O)C2	-19%[11.5 µM]	0%[15.4 µM]	0.63µM*	i	2%[15.4 µM]
